Among the test systems are HCT-15 colon; HT29 colon; SNB-75 CNS; SNB-19 CNS; U251 CNS; PC-3 prostate; SK-MEL-5 melanoma; UACC-62 melanoma; LOX IMVI melanoma; SK-MEL-28 melanoma; SK-MEL-2 melanoma; EKVX NSCLC; SN12C renal; UO-31 renal; TK-10 renal; ACHN renal; CAKI-1 renal; CCRF-CEM leukemia; MOLT-4 leukemia; A498 renal.
Common to all, as to experiment: NCI-60 one-dose screen, 48 h (100 = growth as untreated, 0 = no growth, -100 = all killed)
What all share (settings): 10 µM unless noted

Compounds without any hit were thinned out: in the full panel of roughly 83,000, 20% have a hit.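 Results are percent growth after 48 hours of single-concentration exposure. 100 means growth as in untreated cells, lower positive values show inhibition; negative values down to -100 show cell death.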 Values without a mark were called inactive. Calls of active or inactive are those of the source. Rule for the calls: active = growth percent below 10; inactive = the rest.

On to `COP(=O)(OC)c1nnn(-c2cccc([N+](=O)[O-])c2)c1C`, for which the growth in the test with HCT-15 colon was 106%; with HT29 colon it was 105%; in the test with SNB-75 CNS it was 93.6%; in the test on SNB-19 CNS it was 105%; in the test on U251 CNS it was 99.7%; in the test on PC-3 prostate, 98.7%. In addition, the growth was 100% in the test with SK-MEL-5 melanoma; 99.2% in the test with UACC-62 melanoma; 96% with LOX IMVI melanoma; 113% in the test with SK-MEL-28 melanoma; 106% in the test with SK-MEL-2 melanoma; 106% in the test with EKVX NSCLC. In addition, the growth was 104% in the test on SN12C renal; 84.5% in the test on UO-31 renal; 99% in the test with TK-10 renal; 106% in the test with ACHN renal; 97.2% in the test with CAKI-1 renal; 104% in the test on CCRF-CEM leukemia. The growth in the test with MOLT-4 leukemia was 101%.

As to `C/C(=C(\c1ccc(OCCN2CCCCCC2)cc1)c1ccc(OC(=O)Cc2ccccc2)cc1)c1ccc(Cl)cc1`, the growth was -15.5% (active) in the test with HCT-15 colon; -8.13% (active) in the test on HT29 colon; 39.7% in the test on SNB-75 CNS; 63.1% in the test with SNB-19 CNS; 8.22% (active) in the test with U251 CNS; 41.9% in the test on PC-3 prostate. Moreover, the growth in the test on SK-MEL-5 melanoma is 40.1%; in the test on UACC-62 melanoma, -5.48% (active); with LOX IMVI melanoma, -94.5% (active); with SK-MEL-28 melanoma it was -27.3% (active); with SK-MEL-2 melanoma it was 52.9%; with EKVX NSCLC it was 56.4%. Further, the growth is 28.9% with SN12C renal; 44.1% in the test on UO-31 renal; 68.6% in the test with TK-10 renal; 62.3% in the test with ACHN renal; 48.7% in the test with CAKI-1 renal; 6.31% (active) in the test with CCRF-CEM leukemia. The growth in the test on MOLT-4 leukemia was -6.79% (active).

In the case of `O=C(Cn1nnc2ccccc21)N/N=C/c1ccccc1F`, the growth with HCT-15 colon is 106%; in the test with HT29 colon, 99.5%; with SNB-75 CNS, 95.2%; in the test with SNB-19 CNS it was 103%; in the test with U251 CNS, 97.1%; in the test with PC-3 prostate, 96%. The growth with SK-MEL-5 melanoma is 102%; in the test on UACC-62 melanoma, 88.5%; in the test with LOX IMVI melanoma, 101%; in the test on SK-MEL-28 melanoma, 108%; in the test with SK-MEL-2 melanoma it was 102%; in the test with EKVX NSCLC, 106%. For the same molecule, the growth in the test on UO-31 renal was 87%; in the test with TK-10 renal, 107%; with ACHN renal, 106%; in the test with CAKI-1 renal it was 97.9%; in the test on A498 renal, 85.5%; in the test on CCRF-CEM leukemia, 103%. In addition, in the test on MOLT-4 leukemia, the growth was 104%.

Regarding `CC(C)c1ccc(C(=O)Nc2sc3cc(O)ccc3c2C#N)cc1`, the growth in the test with HCT-15 colon was 18.9%; in the test on HT29 colon, 57.8%; in the test with SNB-75 CNS, 22.6%; in the test on SNB-19 CNS it was 36%; in the test with U251 CNS it was 29.2%; in the test on PC-3 prostate, 58.6%. In addition, the growth was 22.3% with SK-MEL-5 melanoma; 18% in the test with UACC-62 melanoma; 25.4% in the test on LOX IMVI melanoma; 52.4% with SK-MEL-28 melanoma; 47.6% in the test on SK-MEL-2 melanoma; 52.9% in the test with EKVX NSCLC. Besides, the growth in the test on UO-31 renal is 25.1%; in the test with TK-10 renal it was 63.4%; in the test on ACHN renal it was 47.3%; in the test with CAKI-1 renal it was 39.6%; in the test on A498 renal, -0.765% (active); in the test with CCRF-CEM leukemia, 12.3%. Moreover, the growth in the test on MOLT-4 leukemia was 18.3%.

`Cc1ccc(C)n1/C=C/n1c(C)ccc1C`: the growth is 106% with HCT-15 colon; 102% in the test with HT29 colon; 80.7% with SNB-75 CNS; 98.4% in the test on SNB-19 CNS; 109% in the test on U251 CNS; 62.8% with PC-3 prostate. Besides, the growth in the test on SK-MEL-5 melanoma is 98.7%; in the test on UACC-62 melanoma, 98.8%; with LOX IMVI melanoma, 105%; with SK-MEL-28 melanoma, 125%; in the test with SK-MEL-2 melanoma, 109%; in the test with EKVX NSCLC it was 85.9%. Besides, the growth is 93.6% with UO-31 renal; 93.5% with TK-10 renal; 112% with ACHN renal; 69.5% in the test on CAKI-1 renal; 85.8% with A498 renal; 88.4% in the test on CCRF-CEM leukemia. Further, in the test with MOLT-4 leukemia, the growth was 117%.

`O=C1OCC2=C1C(c1cccc(C(F)(F)F)c1)c1cc3c(cc1N2CCO)OCO3` (configuration not stated): the growth in the test with HCT-15 colon was 25.2%; with HT29 colon, 6.68% (active); in the test with SNB-75 CNS, 19%; in the test on SNB-19 CNS, 30.1%; in the test on U251 CNS it was 21%; in the test with PC-3 prostate, 25.9%. Also, the growth was 20% in the test with SK-MEL-5 melanoma; 48.4% with UACC-62 melanoma; 40.6% in the test on LOX IMVI melanoma; 57.3% in the test with SK-MEL-28 melanoma; 24% in the test with SK-MEL-2 melanoma; 49.7% in the test on EKVX NSCLC. Further, the growth in the test with SN12C renal was 46.8%; in the test with UO-31 renal, 47.3%; in the test with TK-10 renal, 60.8%; with ACHN renal it was 42.8%; in the test on CAKI-1 renal, 26.8%; in the test on CCRF-CEM leukemia, 7.82% (active). Also, the growth in the test on MOLT-4 leukemia was 20%.

As to `CC(C)C[C@@H](C(=O)N[C@H](C(=O)OC1CCCC1)c1ccccc1)[C@H](O)C(=O)NO`, the growth in the test with HCT-15 colon was 58.4%; in the test with HT29 colon it was 58%; in the test with SNB-75 CNS, 101%; in the test on SNB-19 CNS, 76.2%; with U251 CNS, 45.7%; in the test on PC-3 prostate, 49.6%. For the same molecule, the growth in the test with SK-MEL-5 melanoma is 59.8%; with UACC-62 melanoma, 68.8%; with LOX IMVI melanoma, 54.2%; with SK-MEL-28 melanoma, 63.2%; with SK-MEL-2 melanoma, 33.2%; in the test on EKVX NSCLC, 67.5%. For the same molecule, the growth with UO-31 renal is 50.8%; in the test with TK-10 renal, 70.4%; in the test with ACHN renal, 85.9%; in the test with CAKI-1 renal, 76.2%; in the test on A498 renal, 40.7%; in the test with CCRF-CEM leukemia, 67.8%. In addition, the growth in the test on MOLT-4 leukemia is 63.4%.

On to `COc1cc(C(=O)/C=C/c2ccc(N3CCN(C)CC3)cc2)cc(OC)c1OC`, for which the growth in the test with HCT-15 colon is 92.5%; in the test with HT29 colon it was 94.7%; in the test with SNB-75 CNS, 82.2%; in the test on SNB-19 CNS, 95.3%; in the test with U251 CNS, 99.5%; in the test with PC-3 prostate, 99.3%. Moreover, the growth in the test on SK-MEL-5 melanoma is 103%; in the test with UACC-62 melanoma it was 86.8%; with LOX IMVI melanoma, 90.4%; in the test on SK-MEL-28 melanoma, 103%; with SK-MEL-2 melanoma, 107%; with EKVX NSCLC, 88.6%. Moreover, the growth is 98.5% in the test with SN12C renal; 73.2% in the test with UO-31 renal; 110% in the test with TK-10 renal; 97.6% in the test with ACHN renal; 90.9% in the test with CAKI-1 renal; 105% in the test with CCRF-CEM leukemia. In the test with MOLT-4 leukemia, the growth was 98%.
